Inconclusive results are not listed. The source made the active and inactive calls. Rule for the calls, unless noted: active = hit-call score of the fitted dose curve at least 0.9, where 1 is the maximum; inconclusive = response in the unintended direction; inactive = score below 0.9.
Assays:
[1] = CEETOX_H295R_MTT_cell_viability: Viability Assessment in the CeeTox HT-H295R MTT Assay (AID 2283718; active = hit-call score of the fitted dose curve at least 0.9, where 1 is the maximum; inactive = score below 0.9;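 for AC50: curve fitted both ways so AC50 may mark viability loss or gain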)
Procedure, shortened: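 H295R cells prestimulated 48 h with 10 uM forskolin, then exposed 48 h to test chemical (0.1% DMSO final). Viability by MTT (0.5 mg/ml, 4 h, 37 C), absorbance 570/650 nm; percent change versus DMSO, bidirectional fit.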

[2] = ACEA_AR_agonist_AUC_viability: ACEA Biosciences xCELLigence Real-Time Cell Analysis on Androgen Receptor Agonism for Viability (AID 2283775);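 for AC50: viability read 80 hours after compound addition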
Procedure, shortened: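 Read-out is area under the impedance curve at 80 h post-dose in 22Rv1 cells, with DMSO as baseline and signal loss taken as reduced viability. Compounds ran in duplicate from 100 uM final.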

[3] = ACEA_AR_antagonist_AUC_viability: ACEA Biosciences xCELLigence Real-Time Cell Analysis on Androgen Receptor Antagonism for Viability (AID 2283776);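 note: area under impedance growth curve at 80 h after dosing as viability; hits lower the growth signal relative to DMSO meaning cytotoxicity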
Procedure, shortened: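 22Rv1 human prostate cancer cells were seeded on electrode plates, monitored overnight, then exposed to eight 1:4 dilutions from 100 uM final. Impedance-based growth kinetics at 80 h gave an AUC viability endpoint normalized to DMSO.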

AR (gene 367) [4] = target: AR (gene 367) (UniProt P10275); assay: ACEA_AR_antagonist_80hr: ACEA Biosciences xCELLigence Real-Time Cell Analysis on Androgen Receptor Antagonism for Proliferation (AID 2283787);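 note: hits lower the impedance growth signal relative to DMSO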
Sequence of AR (gene 367) (P10275 whole entry, looked up): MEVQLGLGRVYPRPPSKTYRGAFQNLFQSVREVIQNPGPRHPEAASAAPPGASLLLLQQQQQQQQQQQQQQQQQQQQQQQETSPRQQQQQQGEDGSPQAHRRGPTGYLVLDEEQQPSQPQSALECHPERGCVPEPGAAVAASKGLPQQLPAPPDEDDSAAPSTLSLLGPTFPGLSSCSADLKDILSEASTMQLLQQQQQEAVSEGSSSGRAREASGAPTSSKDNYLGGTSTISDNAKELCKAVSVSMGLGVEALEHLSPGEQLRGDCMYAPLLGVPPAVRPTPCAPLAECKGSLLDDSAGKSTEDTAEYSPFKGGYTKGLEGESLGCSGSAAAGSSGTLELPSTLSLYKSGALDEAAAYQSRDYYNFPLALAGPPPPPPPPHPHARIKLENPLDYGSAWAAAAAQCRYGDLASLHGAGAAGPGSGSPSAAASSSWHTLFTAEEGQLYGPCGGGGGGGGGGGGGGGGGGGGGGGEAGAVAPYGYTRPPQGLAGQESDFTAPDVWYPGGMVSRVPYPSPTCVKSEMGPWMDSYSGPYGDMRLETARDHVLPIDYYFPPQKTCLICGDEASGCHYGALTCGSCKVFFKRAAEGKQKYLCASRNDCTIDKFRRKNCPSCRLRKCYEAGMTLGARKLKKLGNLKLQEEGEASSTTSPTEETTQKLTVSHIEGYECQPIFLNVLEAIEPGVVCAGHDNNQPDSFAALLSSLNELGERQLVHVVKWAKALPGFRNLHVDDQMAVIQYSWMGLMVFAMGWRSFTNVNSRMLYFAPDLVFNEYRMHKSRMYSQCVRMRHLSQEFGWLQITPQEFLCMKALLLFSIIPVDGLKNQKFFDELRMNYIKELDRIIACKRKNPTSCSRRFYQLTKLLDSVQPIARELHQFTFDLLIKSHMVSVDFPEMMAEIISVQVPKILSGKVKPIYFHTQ
Procedure, shortened: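 Impedance readout (RT-CES), 80 h post-dose; loss-of-signal vs DMSO baseline. 22Rv1 cells in assay medium. Compounds: 8-pt 1:4 series, max 100 uM final, up to 0.5% DMSO; n = 2.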

[5] = ACEA_ER_AUC_viability: ACEA Biosciences xCELLigence Real-Time Cell Analysis on Estrogen Receptor Agonism for Viability (AID 2283782);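 note: continuous compound exposure with impedance area under curve over 80 h; hit means loss of impedance signal meaning reduced cell growth or viability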
Procedure, shortened: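 T-47D human breast cells in phenol red-free RPMI1640 with 10% charcoal-stripped FBS were dosed with an 8-point 1:4 dilution series from 100 uM top final concentration, in duplicate. Impedance-based growth was followed for 80 h; AUC analysed versus DMSO.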

[6] = STM_H9_OrnCyssISnorm_ratio: Stemina devTOX quickPredict H9 human embryonic stem cell (hESC)-based Assay for Ornithine (ORN):Cystine (CYSS) Ratio (AID 2283714)
Procedure, shortened: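 Undifferentiated H9 hESCs were exposed to compound for 72h with media and chemical replaced every 24h. Final 24-h conditioned media were deproteinized and analysed by UPLC-HRMS. ORN and CYSS peak areas were normalized to C13 internal standards and the ratio taken versus 0.1% DMSO.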

[7] = target: Luciferin 4-monooxygenase (Photinus pyralis) (UniProt P08659); assay: CCTE_Simmons_QuantiLum_inhib_2: CCTE's Firefly Luciferase Inhibition Assay, Simmons Lab (AID 2283767);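 for AC50: potency for inhibitors that lower luciferase luminescence relative to DMSO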
Sequence of Luciferin 4-monooxygenase (Photinus pyralis) (P08659 whole entry, looked up): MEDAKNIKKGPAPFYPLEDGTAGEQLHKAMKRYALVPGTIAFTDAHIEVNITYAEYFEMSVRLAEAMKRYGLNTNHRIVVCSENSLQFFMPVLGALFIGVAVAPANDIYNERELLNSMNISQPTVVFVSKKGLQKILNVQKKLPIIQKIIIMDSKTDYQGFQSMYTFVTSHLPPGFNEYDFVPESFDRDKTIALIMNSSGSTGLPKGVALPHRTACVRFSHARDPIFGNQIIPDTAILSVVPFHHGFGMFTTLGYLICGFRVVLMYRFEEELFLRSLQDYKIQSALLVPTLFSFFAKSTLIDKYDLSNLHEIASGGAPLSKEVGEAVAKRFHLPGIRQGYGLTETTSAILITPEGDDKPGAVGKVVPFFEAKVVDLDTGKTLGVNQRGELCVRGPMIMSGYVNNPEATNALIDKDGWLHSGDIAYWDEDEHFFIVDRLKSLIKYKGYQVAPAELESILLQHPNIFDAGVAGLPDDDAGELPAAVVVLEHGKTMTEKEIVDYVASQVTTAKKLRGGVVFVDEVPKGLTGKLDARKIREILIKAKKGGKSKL
Procedure, shortened: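 Recombinant firefly luciferase (5 ng/well, 200 mM potassium phosphate with 1 mg/ml BSA) was exposed to 8 concentrations from 5 nM to 87.5 uM (final, 0.5% DMSO) for 30 min at 37C in the dark. Loss of luminescence versus DMSO was read after injecting D-luciferin/ATP-analogue reagent.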

[8] = target: zebrafish Estrogen Receptor (ESR1), esr1 (gene 259252) (UniProt P57717); assay: ATG_zfER1_XSP1: Attagene TRANS-FACTORIAL Multi-Species (XSP1) HepG2 Assay for zebrafish Estrogen Receptor (ESR1) (AID 2283772)
Sequence of zebrafish Estrogen Receptor (ESR1), esr1 (gene 259252) (P57717 whole entry, looked up, the tested form may be a part): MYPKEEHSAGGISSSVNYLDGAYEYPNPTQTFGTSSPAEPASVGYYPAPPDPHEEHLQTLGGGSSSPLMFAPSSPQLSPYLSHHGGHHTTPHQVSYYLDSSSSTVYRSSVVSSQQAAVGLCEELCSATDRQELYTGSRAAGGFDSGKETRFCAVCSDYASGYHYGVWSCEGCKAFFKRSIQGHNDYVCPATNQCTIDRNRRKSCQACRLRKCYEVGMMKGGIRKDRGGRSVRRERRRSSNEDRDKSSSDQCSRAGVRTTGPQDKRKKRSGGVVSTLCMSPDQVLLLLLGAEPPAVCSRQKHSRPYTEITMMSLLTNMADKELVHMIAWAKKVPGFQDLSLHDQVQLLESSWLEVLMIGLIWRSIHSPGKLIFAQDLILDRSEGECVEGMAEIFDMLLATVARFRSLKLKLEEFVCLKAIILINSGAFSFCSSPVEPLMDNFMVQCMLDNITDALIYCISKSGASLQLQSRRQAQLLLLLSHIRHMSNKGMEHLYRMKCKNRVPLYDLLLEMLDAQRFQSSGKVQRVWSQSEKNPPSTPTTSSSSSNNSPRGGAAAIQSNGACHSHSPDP
Procedure, shortened: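 Trans-activation readout: transfected zebrafish ER-Gal4 drives a UAS reporter in human HepG2 liver cells. After 24 h compound exposure (medium containing 3 nM 6-alpha-fluorotestosterone), induced reporter transcripts were quantified by RT-PCR with capillary electrophoresis, relative to DMSO.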

[9] = tested on: zebrafish Estrogen Receptor (ESR2B), gene 317733; assay: ATG_zfER2b_XSP1: Attagene TRANS-FACTORIAL Multi-Species (XSP1) HepG2 Assay for zebrafish Estrogen Receptor (ESR2B) (AID 2283773)
Procedure, shortened: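 HepG2 cells transiently transfected with multiple GAL4-UAS reporter units expressing chimeric zebrafish ER2b-Gal4; 24 h chemical exposure with 3 nM 6-alpha-fluorotestosterone present. Reporter mRNA measured by RT-PCR and capillary electrophoresis; gain of signal fitted versus DMSO.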

[10] = tested on: frog Estrogen Receptor (ESR2), gene 100174814; assay: ATG_frER2_XSP1: Attagene TRANS-FACTORIAL Multi-Species (XSP1) HepG2 Assay for frog Estrogen Receptor (ESR2) (AID 2283774)
Procedure, shortened: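 HepG2 cells transiently transfected with GAL4-UAS multiplexed reporter units expressing chimeric NR-Gal4 proteins; reporter mRNA measured 24 h after dosing by RT-PCR, FAM labeling, HpaI digestion and capillary electrophoresis. Gain-of-signal relative to DMSO; 3 nM 6-alpha-fluorotestosterone present.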

[11] = tested on: frog Estrogen Receptor (ESR1), gene 398734; assay: ATG_frER1_XSP1: Attagene TRANS-FACTORIAL Multi-Species (XSP1) HepG2 Assay for frog Estrogen Receptor (ESR1) (AID 2283777)
Procedure, shortened: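 Read-out: fluorescent reporter mRNA via RT-PCR, HpaI digestion and capillary electrophoresis, after 24 h chemical exposure of transiently transfected human HepG2 cells expressing exogenous NR-Gal4 chimeras. DMSO served as baseline for positive-direction fitting.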

[12] = tested on: zebrafish Estrogen Receptor (ESR2A), gene 317734; assay: ATG_zfER2a_XSP1: Attagene TRANS-FACTORIAL Multi-Species (XSP1) HepG2 Assay for zebrafish Estrogen Receptor (ESR2A) (AID 2283778)
Procedure, shortened: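 HepG2 cells transiently transfected with multiplexed GAL4-UAS reporter units and chimeric NR-GAL4 receptors; 24 h compound exposure with 3 nM 6-alpha-fluorotestosterone present. Reporter mRNA quantified by RT-PCR and capillary electrophoresis, gain-of-signal fitted relative to DMSO.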

[13] = target: chicken Estrogen Receptor (ESR1), ESR1 (gene 396099) (UniProt P06212); assay: ATG_chERa_XSP1: Attagene TRANS-FACTORIAL Multi-Species (XSP1) HepG2 Assay for chicken Estrogen Receptor (ESR1) (AID 2283779)
Sequence of chicken Estrogen Receptor (ESR1), ESR1 (gene 396099) (P06212 whole entry, looked up, the tested form may be a part): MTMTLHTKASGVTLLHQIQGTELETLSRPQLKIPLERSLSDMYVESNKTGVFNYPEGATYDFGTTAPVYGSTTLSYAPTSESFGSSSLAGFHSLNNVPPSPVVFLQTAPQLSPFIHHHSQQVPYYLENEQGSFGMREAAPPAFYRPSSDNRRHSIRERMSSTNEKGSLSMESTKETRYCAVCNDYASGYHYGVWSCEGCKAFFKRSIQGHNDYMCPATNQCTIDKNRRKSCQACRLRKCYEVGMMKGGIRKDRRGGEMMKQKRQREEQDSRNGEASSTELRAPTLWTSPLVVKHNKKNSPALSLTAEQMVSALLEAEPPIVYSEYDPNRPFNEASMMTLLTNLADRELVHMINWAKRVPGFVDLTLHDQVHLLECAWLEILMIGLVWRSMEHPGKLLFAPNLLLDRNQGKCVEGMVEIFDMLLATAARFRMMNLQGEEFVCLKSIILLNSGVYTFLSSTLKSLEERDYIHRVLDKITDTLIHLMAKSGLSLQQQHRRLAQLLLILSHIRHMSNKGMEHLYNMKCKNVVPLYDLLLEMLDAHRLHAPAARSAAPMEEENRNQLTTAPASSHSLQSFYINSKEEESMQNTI
Procedure, shortened: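 HepG2 cells transiently transfected with multiplexed GAL4-UAS reporter units expressing chimeric NR-Gal4 proteins; 3 nM 6-alpha-fluorotestosterone present. Reporter mRNA measured 24 h after dosing by RT-PCR, FAM labelling, HpaI digest and capillary electrophoresis; gain of signal versus DMSO.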

[14] = tested on: turtle Estrogen Receptor (ESR1), gene 101933533; assay: ATG_trERa_XSP1: Attagene TRANS-FACTORIAL Multi-Species (XSP1) HepG2 Assay for turtle Estrogen Receptor (ESR1) (AID 2283781)
Procedure, shortened: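 HepG2 cells transiently transfected with GAL4-UAS reporter units and chimeric NR-Gal4 constructs, dosed for 24 h with 3 nM 6-alpha-fluorotestosterone present. Reporter mRNA was quantified by RT-PCR, fluorescent labelling and capillary electrophoresis, with gain of signal fitted relative to DMSO.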

[15] = tested on: turtle Androgen Receptor (AR), gene 101947425; assay: ATG_trAR_XSP1: Attagene TRANS-FACTORIAL Multi-Species (XSP1) HepG2 Assay for turtle Androgen Receptor (AR) (AID 2283786)
Procedure, shortened: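 HepG2 cells transiently transfected with a turtle AR–GAL4 chimera and GAL4-UAS reporter, co-treated with 3 nM 6-alpha-fluorotestosterone for partial stimulation. Reporter mRNA is quantified at 24 h by RT-PCR and capillary electrophoresis, gain-of-signal versus DMSO.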

[16] = target: Estrogen receptor beta (Homo sapiens) (UniProt Q92731); assay: ATG_hERb_XSP1: Attagene TRANS-FACTORIAL Multi-Species (XSP1) HepG2 Assay for human Estrogen Receptor (ESR2) (AID 2283788)
Sequence of Estrogen receptor beta (Homo sapiens) (Q92731 whole entry, looked up, the tested form may be a part): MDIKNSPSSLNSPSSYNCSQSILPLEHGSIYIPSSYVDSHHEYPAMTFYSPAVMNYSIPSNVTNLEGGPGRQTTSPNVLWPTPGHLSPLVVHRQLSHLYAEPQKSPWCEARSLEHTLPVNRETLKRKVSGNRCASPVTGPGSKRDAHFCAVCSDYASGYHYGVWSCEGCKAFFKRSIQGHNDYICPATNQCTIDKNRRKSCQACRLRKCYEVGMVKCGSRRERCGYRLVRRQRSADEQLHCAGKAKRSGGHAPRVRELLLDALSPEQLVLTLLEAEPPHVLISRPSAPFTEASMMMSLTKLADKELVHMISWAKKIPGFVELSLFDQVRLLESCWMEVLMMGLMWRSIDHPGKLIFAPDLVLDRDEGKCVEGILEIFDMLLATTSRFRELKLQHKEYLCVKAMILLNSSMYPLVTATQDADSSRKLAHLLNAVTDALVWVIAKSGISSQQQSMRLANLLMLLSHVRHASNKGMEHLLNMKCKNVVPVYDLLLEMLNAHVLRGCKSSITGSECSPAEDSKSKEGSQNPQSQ
Procedure, shortened: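 Read-out: reporter mRNA induction by RT-PCR, HpaI digestion and capillary electrophoresis fluorescence, fitted in positive direction relative to DMSO baseline. Human liver HepG2 cells expressing ERβ-Gal4 fusion, dosed 24 h, medium containing 3 nM 6-alpha-fluorotestosterone.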

AR (gene 367) [17] = target: AR (gene 367) (UniProt P10275); assay: ACEA_AR_agonist_80hr: ACEA Biosciences xCELLigence Real-Time Cell Analysis on Androgen Receptor Agonism for Proliferation (AID 2283783);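 note: hits increase impedance growth signal above DMSO baseline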
Procedure, shortened: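 22Rv1 human prostate cancer cells were seeded after preconditioning in assay medium and monitored overnight, then dosed in an eight-point 1:4 dilution series from 100 uM (≤0.5% DMSO). Impedance-based growth was read at 80 h, gain-of-signal versus DMSO.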

SMILES: CCOC(=O)[C@@H](C)Oc1ccc(Oc2nc3ccc(Cl)cc3o2)cc1
- outcome [1]: inactive
- AC50 [2]: 5.36 µM (active)
- outcome [3]: inactive
- AC50 (AR (gene 367) [4]): 3.55 µM (active)

SMILES: Nc1ccc(N)c2c1C(=O)c1ccccc1C2=O
- outcome [1]: inactive
- AC50 [2]: 9.05 µM (active)
- outcome [5]: inactive
- AC50 (AR (gene 367) [4]): 16.6 µM (active)

SMILES: C=CC(C)(O)CCC=C(C)C (stereo not drawn)
- outcome [6]: inactive
- outcome [5]: inactive

SMILES: CCc1cc(C(C)(C)C)c(O)c(C(C)(C)C)c1
- outcome [1]: inactive
- outcome [7]: inactive
- outcome [2]: inactive
- AC50 [5]: 81.8 µM (active)

SMILES: CCCCCC(C=O)=Cc1ccccc1
- outcome [7]: inactive

SMILES: CC=Cc1ccc(OC)c(OC)c1
- outcome [1]: inactive
- outcome [5]: inactive

SMILES: CCOc1ccc(N=Nc2ccc(C=Cc3ccc(N=Nc4ccc(OCC)cc4)cc3S(=O)(=O)O)c(S(=O)(=O)O)c2)cc1
- outcome [7]: inactive

SMILES: C=C1CC[C@H](O)C/C1=C/C=C1\CCC[C@]2(C)[C@@H]([C@H](C)/C=C/[C@H](C)C(C)C)CC[C@@H]12
- AC50 [1]: 83.4 µM (active)
- outcome [7]: inactive
- outcome [2]: inactive
- AC50 [5]: 79.1 µM (active)

SMILES: O=c1c(O)c(-c2ccc(O)cc2)oc2cc(O)cc(O)c12
- AC50 [7]: 34.3 µM (active)
- outcome [2]: inactive

SMILES: Nc1ccc2cc(S(=O)(=O)O)cc(O)c2c1N=Nc1ccccc1C(F)(F)F
- AC50 [7]: 51.7 µM (active)

SMILES: CC=Cc1ccc(OCC)c(O)c1
- outcome [1]: inactive
- outcome [5]: inactive

SMILES: COc1ccccc1N=Nc1c(S(=O)(=O)O)cc2cc(S(=O)(=O)O)cc(NC(C)=O)c2c1O
- AC50 [7]: 13.8 µM (active)
- outcome [2]: inactive

SMILES: C=C[Si]1(C)O[Si](C)(C=C)O[Si](C)(C=C)O[Si](C)(C=C)O1 (stereo not drawn)
- outcome [1]: inactive
- outcome [3]: inactive
- AC50 [5]: 88 µM (active)

SMILES: O=C(O)CCCCCCCCC(=O)O
- outcome [7]: inactive
- AC50 [2]: 2.76 µM (active)
- AC50 [3]: 2.07 µM (active)

SMILES: CN(C)c1cccc(O)c1
- AC50 [7]: 40.6 µM (active)

SMILES: Oc1ccc2cc(SSc3ccc4cc(O)ccc4c3)ccc2c1
- outcome [7]: inactive

SMILES: CCCCC(CC)COC(=O)c1ccc(O)cc1 (stereo not drawn)
- outcome [7]: inactive
- outcome [8]: inactive
- AC50 [9]: 3.67 µM (active)
- AC50 [10]: 0.86 µM (active)
- outcome [2]: inactive
- AC50 [11]: 1.91 µM (active)
- AC50 [12]: 1.41 µM (active)
- AC50 [13]: 2.3 µM (active)
- AC50 [14]: 3.59 µM (active)
- AC50 [5]: 22.4 µM (active)
- outcome [15]: inactive
- outcome [16]: inactive

SMILES: OCc1cccc(Oc2ccccc2)c1
- outcome [1]: inactive
- outcome [2]: inactive
- outcome [3]: inactive
- outcome (AR (gene 367) [17]): inactive

SMILES: CCCCCCCCC=CCCCCCCCC1=NCCN1CCO
- outcome [7]: inactive
- outcome [2]: inactive
- outcome [3]: inactive
- outcome (AR (gene 367) [17]): inactive
- outcome (AR (gene 367) [4]): inactive

From PubChem BioAssay (EPA / NIEHS)
